Values joined by “and” are separate entries in the source; they are usually repeats but may differ in a detail not shown here. Equal values may be shown once. Results filed as inconclusive are left out. Active and inactive are the calls of the source. Unless noted, calls follow the shape of the dose curve; as a rule, active = well fitted curve in the direction sought with a large enough effect; inconclusive = small, poorly fitted or top-dose-only effect, or another doubt; inactive = no such curve, though single readings can be large; an effect the other way counts as inactive or inconclusive.
Tests used:
[1] = qHTS to identify inhibitors of the type 1 interferon - major histocompatibility complex class I in skeletal muscle: primary screen against the NCATS Mechanism Interrogation Plate v5.0 (MIPE) Libary (AID 1347411); also: nearly all actives have a fitted effect of over 65% in size;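 as to activity change, negative = inhibition: plate controls were vehicle for no effect and reference inhibitor for full effect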
Summary of the method: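 Cells were genome-edited human myoblasts carrying a HiBit tag on endogenous HLA-B. They were treated with IFN-beta (4.0 ng/ml) and titrated compounds (top 46 uM) for 24 hrs before lytic HiBiT detection.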

[2] = Primary qHTS for inhibitors of nuclear receptor binding SET domain protein 2 (NSD2) in an isogenic RCH-ACV NSD2 p.E1099K mutant (9B) (AID 1645876); also: nearly all actives have a fitted effect of over 70% in size
[3] = Primary qHTS for inhibitors of nuclear receptor binding SET domain protein 2 (NSD2) in an RCH-ACV wild type WT cells (2C) (AID 1645877); also: nearly all actives have a fitted effect of over 70% in size
[4] = target: Glutathione peroxidase 1 (Homo sapiens) (UniProt P07203); test: Primary qHTS Assay for Inhibitors of Recombinant Selenoprotein Glutathione Peroxidase 1 (GPX1) (AID 1845191); also: nearly all actives have a fitted effect of over 65% in size
Glutathione peroxidase 1 (Homo sapiens), sequence (P07203 whole entry, looked up): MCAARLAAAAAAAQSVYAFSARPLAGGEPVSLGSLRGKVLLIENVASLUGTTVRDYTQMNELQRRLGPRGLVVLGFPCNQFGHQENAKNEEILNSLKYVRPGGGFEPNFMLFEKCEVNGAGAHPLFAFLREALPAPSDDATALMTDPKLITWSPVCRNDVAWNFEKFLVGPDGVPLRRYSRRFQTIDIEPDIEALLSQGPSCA
Summary of the method: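 Recombinant GPX1 (10 nM final) was preincubated with compound for 30 min at room temperature, then reacted with 1 mM GSH, 0.5 mM CHP, 0.5 mM NADPH and 100 nM glutathione reductase; NADPH fluorescence (340/450 nm) was read at 0 and 15 min.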

[5] = target: Phospholipid hydroperoxide glutathione peroxidase GPX4 (Homo sapiens) (UniProt P36969); test: Primary qHTS Assay for Inhibitors of Recombinant Selenoprotein Glutathione Peroxidase 4 (GPX4) (AID 1845192); conditions: outcome: dose series up to 50 µM unless noted; also: nearly all actives have a fitted effect of over 65% in size; as to activity change, negative = inhibition: series mostly up to about 50 µM; % is scaled to controls: 0 for no effect and ±100 for the full control effect
Phospholipid hydroperoxide glutathione peroxidase GPX4 (Homo sapiens), sequence (P36969 whole entry, looked up): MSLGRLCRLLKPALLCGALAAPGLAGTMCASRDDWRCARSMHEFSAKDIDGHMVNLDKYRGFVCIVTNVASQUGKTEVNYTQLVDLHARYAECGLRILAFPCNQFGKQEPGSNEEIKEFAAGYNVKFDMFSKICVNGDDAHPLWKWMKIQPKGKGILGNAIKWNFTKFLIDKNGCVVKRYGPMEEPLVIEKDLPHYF
Summary of the method: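 GR-coupled readout: 100 nM GR, 1 mM GSH, 0.5 mM NADPH; NADPH fluorescence (ex 340/em 450 nm) read at t=0 and after 15 min RT. GPX4 200 nM, preincubated 30 min with compound; substrate 0.5 mM CHP.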

[6] = qHTS drug screen for cell cycle checkpoint inhibitors in PARPi-resistant BRCA-mutant ovarian cancer cell lines. (AID 1963452; calls by dose curve); conditions: PEO1/OlaR viability, CellTiter-Glo luminescence, 96 h; for Z-AUC: stronger effect = lower value
Summary of the method: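 PEO1, PEO4 and PEO1/OlaR ovarian cancer cells, 600 per well, exposed 96 h at 37C to a dilution series. Viability read by CellTiter-Glo luminescence, normalized to DMSO and empty wells; activity summarized as Z-AUC.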

[7] = measured here: PEO1 parental Z-AUC
Potency is read from the fitted curve at half-maximal effect.

SMILES | Potency [1] | Potency [2] | Potency [3] | Potency [4] | Potency [5] | Z-AUC [6] | Z-AUC [6, 7] | Z-AUC ([6]; measured here: PEO4 Z-AUC) | Potency [6] | activity change, negative = inhibition [1] | outcome [4] | activity change, negative = inhibition [5]
O=c1oc2c(C3OCCCO3)c(O)ccc2c2c1CNCC2 | inactive | inactive | inactive | inactive | 14.3 µM (active) | 0.112 (inactive) | -0.774 | -0.202 | – | – | – | –
N#Cc1ccnc(N2C(=O)CC[C@H]2C(=O)N(c2cncc(F)c2)C(C(=O)NC2CC(F)(F)C2)c2ccccc2Cl)c1 (some centres not stated) | inactive | inactive | inactive | inactive | inactive | 1.6 (inactive) | 0.937 | 1.33 | – | – | – | –
C[C@@]1(c2ncncc2F)NC(=O)c2cc(-c3cn[nH]c3)ccc21 | 20.8 µM (active) | 14.8 µM (active) | 14.8 µM (active) | inactive | inactive | -0.499 (inactive) | -0.528 | -0.372 | – | – | – | –
O=C(NO)c1cnc(N2C[C@H]3C[C@@H]2CN3c2cc(C(F)(F)F)ccn2)nc1 | 4.66 µM (active) | 2.95 µM (active) | 2.95 µM (active) | inactive | inactive | -1 (inactive) | -1.23 | -1.32 | – | – | – | –
O=C1CC[C@H](N2Cc3c(OCc4ccc(CN5CCOCC5)cc4)cccc3C2=O)C(=O)N1 | inactive | 0.0166 µM (active) | 0.0332 µM (active) | inactive | inactive | 1.34 (inactive) | 1.06 | 1.23 | – | – | – | –
Cc1ccc(NS(=O)(=O)c2ccc3c(c2)C2C=CCC2C(c2ccc(C(=O)O)cc2)N3)cc1C (configuration not stated) | inactive | inactive | inactive | inactive | 22.7 µM (active) | -0.665 (inactive) | -0.264 | -0.866 | – | – | – | –
N=C(N)c1ccc2nc(-c3cc(CC(=O)N[C@@H](CC(=O)O)C(=O)O)cc(-c4cc(S(N)(=O)=O)ccc4O)c3O)[nH]c2c1 | inactive | inactive | inactive | inactive | inactive | -0.76 (inactive) | -0.562 | -0.379 | – | – | – | –
C[C@H](NC(=O)CCC(F)(F)F)C(=O)N[C@@H]1C(=O)N(CCO)c2ncccc2-c2ccccc21 | inactive | inactive | inactive | inactive | inactive | -0.268 (inactive) | 0.166 | -0.664 | – | – | – | –
O=C(Nc1nccs1)C(c1cc(F)ccc1O)N1Cc2ccccc2C1=O (configuration not stated) | inactive | inactive | inactive | inactive | inactive | -0.378 (inactive) | -0.736 | -0.75 | – | – | – | –
C/C(=N\NC(=O)c1cccc(S(=O)(=O)N2CCOCC2)c1)c1cc(Cl)ccc1O | inactive | 2.09 µM (active) | 2.09 µM (active) | inactive | inactive | -1.37 (inactive) and -1.59 (inactive) | -1.95 and -1.28 | -2.11 and -1.42 | – | – | – | –
CCC(=O)N1CCOc2c(cc(-c3cc(OC)cc(OC)c3)cc2C(=O)N[C@H]2CCCN(C)C2)C1 | inactive | 4.17 µM (active) | 4.17 µM (active) | inactive | inactive | 1.12 (inactive) | 0.448 | 0.4 | – | – | – | –
CC1(C)S[C@H]2[C@H](NC(=O)[C@@H](N)c3ccc(O)cc3)C(=O)N2[C@H]1C(=O)O | inactive | inactive | inactive | inactive | inactive | -0.122 (inactive) | 0.11 | 0.161 | – | – | – | –
CCNCCS(=O)(=O)NC[C@@]1(c2ccccc2)SC(NC(=O)C(C)(C)C)=NN1C(=O)C(C)(C)C | inactive | 0.0093 µM (active) | 0.0074 µM (active) | inactive | inactive | – | -2.33 | -2.54 | 0.0087 µM (active) | – | – | –
Cc1ccc(NS(=O)(=O)c2cccc(C#N)c2)c2[nH]cc(C#N)c12 | inactive | 0.372 µM (active) | 0.417 µM (active) | inactive | inactive | -0.908 (inactive) | -1.02 | -1.95 | – | – | – | –
O=C(O)CC(C(=O)O)n1c(O)c(C2=c3cc(Br)ccc3=NC2=O)sc1=S (configuration not stated) | inactive | inactive | inactive | 5.15 µM (active) | 10.1 µM (active) | 1.23 (inactive) | 0.91 | 1.08 | – | – | – | –
CN1CCCN(C(=O)c2cccc(-c3ccc(/C=C4/C(=O)Nc5ccc(Cl)cc54)o3)c2)CC1 | 8.29 µM (active) | 0.186 µM (active) | 0.166 µM (active) | inactive | inactive | 0.657 (inactive) | -0.436 | -0.635 | – | – | – | –
COCCOC(=O)N1CCN(S(=O)(=O)c2cc(F)c(Oc3ccc(Cl)cc3)c(F)c2)C(C(=O)NO)C1 (configuration not stated) | 18.6 µM (active) | 5.9 µM (active) | 4.68 µM (active) | inactive | inactive | -1.01 (inactive) | -1.23 | -1.17 | – | – | – | –
CC[C@H]1OC(=O)[C@H](C)C(=O)[C@H](C)[C@@H](O[C@H]2O[C@H](C)C[C@H](N(C)C)[C@H]2O)[C@](C)(OC)C[C@@H](C)C(=O)[C@H](C)[C@H]2N(CCCCn3cnc(-c4cccnc4)c3)C(=O)O[C@]12C | inactive | inactive | inactive | inactive | inactive | 0.729 (inactive) | 0.267 | -0.0116 | – | – | – | –
Cc1cc(-c2cnn3c(NCC4CC(C)(O)C4)cc(Oc4cccnc4)nc23)ccc1C(=O)NC1CC1 (configuration not stated) | – | 0.148 µM (active) | 0.132 µM (active) | – | – | -0.227 (inactive) | 0.402 | -0.202 | – | -24.9% [at 5.1 µM] (inactive) | inactive [at 4.49 µM] | -10.8% [at 4.52 µM] (inactive)

— PubChem BioAssay (NCATS)
